# This is a sample that favours compounds with a hit; in the whole collection about 2.8% have one here.
# MITF act = activators of MITF-driven TRPM1 promoter reporter, primary screen, cell-based, SK-MEL-5, luciferase, single point. activation, % at 12.5 µM. hit rate 0.75% among 300,000. SK-MEL-5 TRPM1-promoter luciferase, 24 h; % of positive control, neutral wells = 0;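 active means mean activation of at least 80% with every replicate also reaching 80%; inconclusive means mean reaches 80% but some replicate falls short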;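 further: 0% = neutral control wells and 100% = parthenolide positive control wells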
# esBAF inh = Bmi1 luciferase reporter increase in mESCs, primary screen, esBAF inhibitor project, mouse ES cells, Bmi1 luciferase knock-in, single point | reporter increase, % at 12.5 µM | hit rate 2% among 350,000 | 24 h; 100% = twice the neutral-well signal | AID 602393, 2012; in the data active means activation above about 40%; inconclusive means no clear call, values can overlap the other calls;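 further: 0% = median of the plate's neutral control wells and 100% = double that signal; a rise in the Bmi1 reporter signal indicates esBAF inhibition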
# Wnt act = Wnt/beta-catenin pathway activators, primary screen, cell-based, plate reader, single point. Wnt/beta-catenin reporter cell assay, activator. activation, % at 9.35 µM. hit rate 1.2% among 300,000. AID 743398, 2014; in the data active means activation above about 30%, passing the limit was not always enough; inconclusive means no clear call, values can overlap the other calls;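 further: 0% = neutral control wells and 100% = positive control wells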
# GAA850 FXN act = FXN promoter activators, primary screen, cell-based, luciferase luminescence, HEK293 lucGAA850; HEK293 lucGAA850 FXN promoter luciferase reporter, 24 h; percent of 10 µM SAHA response; activation, % at 6 µM; hit rate 0.56% among 360,000; AID 540364, 2011;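 active means activation above the average of all compounds screened plus 3 SD, cutoff fixed separately per campaign, cut at about 7.5% in these data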;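 further: 0% = DMSO wells and 100% = 10 µM SAHA wells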
# An asterisk follows results filed as active; u = inconclusive; x = no result shown.
SMILES,MITF act,esBAF inh,Wnt act,GAA850 FXN act
OC(c1ccc(F)c(F)c1)c1nc(-c2ccccc2)cs1 (centres undefined),x,-2,4,3
CCCCn1c(NC(=O)c2ccccc2)nc2ccccc21,-7,4,2,1
Clc1ccc(/C=N/N2CCCCC2)cc1,94*,x,33*,2
Fc1ccc(-c2nn3c(C4COc5ccccc5O4)nnc3s2)cc1 (centres undefined),x,42*,x,3
Cc1ccc(C(=O)NC2=NCCS2)cc1Cl,x,5,x,3
CC1CCN(C(=O)C2Cc3ccccc3CN2S(=O)(=O)c2ccc(F)cc2)CC1 (centres undefined),-5,3,x,11*
C[C@@H]1CN([C@H](C)CO)C(=O)c2cc(-c3ccccc3)cnc2O[C@H]1CN(C)C(=O)Cc1ccccc1,x,-2,x,x
Cc1ccccc1S(=O)(=O)NCC[C@H]1CC[C@H](NC(=O)C2CCC2)[C@@H](CO)O1,x,-5,x,x
CCOC(=O)c1nn(-c2ccc(Cl)cc2)cc1O,101*,65*,u,0
N=c1oc2ccccc2cc1C(=O)Nc1cccc(F)c1,6,-2,15,4
COc1ccc(Cc2nc(-c3ccncc3)no2)cc1,12,x,0,-2
Cc1noc(C)c1NC(=O)NCC[C@@H]1CC[C@H](NC(=O)c2ccncc2)[C@H](CO)O1,x,1,x,x
Cc1ccc(C(c2cc(Cl)c3cccnc3c2O)N2CCN(C)CC2)cc1 (centres undefined),-10,-1,x,1
O=C(CC1SC(=O)N(c2ccccc2)C1=O)Nc1ccccc1 (centres undefined),-2,x,x,1
FC(F)Oc1ccc(NC(=S)NC2CCCCCCC2)cc1,37,47*,-3,3
COc1ccc(CN(C)C[C@H]2OCCCC[C@@H](C)Oc3ccc(NC(=O)c4ccccc4)cc3C(=O)N([C@@H](C)CO)C[C@H]2C)cc1,x,-9,x,x
CCN1CCCC1CNC(=O)c1ccc2c(c1)NC(=O)/C(=C\c1ccccc1Cl)S2 (centres undefined),x,-8,-6,1
CCOc1ccc2oc(C(=O)NNC(=O)c3ccccc3O)c(C)c2c1,5,48*,-4,3
CCCOc1ccc(-c2csc(N)n2)cc1[N+](=O)[O-],99*,x,-2,6
COc1cc(C)ccc1OCc1cc(C(=O)N2C[C@H]3CC[C@H]2C3)no1,25,13,10,0
Cc1cc(-c2nnc(CCC(=O)NCc3cccc(C(F)(F)F)c3)o2)no1,3,12,-2,2
COc1ccc(C/C(N)=N/OC(=O)c2cccs2)cc1,6,x,1,0
CCNC(=O)C[C@H]1CC[C@H]2[C@@H](COc3ccc(NC(=O)Nc4ccccc4OC)cc3C(=O)N2C)O1,x,-4,x,x
Cc1ccc(C(=O)/C=C/Nc2cccc(O)c2)cc1,-3,-60,x,5
Cc1noc(C)c1NC(=O)Nc1ccc2c(c1)CC(=O)N([C@@H](C)CO)C[C@@H](C)[C@H](CN(C)C(=O)Nc1cccc3ccccc13)O2,x,3,x,x
SMILES,MITF act,esBAF inh,Wnt act,GAA850 FXN act
C[C@H](O)C#Cc1ccc2c(c1)O[C@@H](CN(C)Cc1ccncc1)[C@H](C)CN([C@H](C)CO)S2(=O)=O,x,8,x,x
O=C(COC(=O)c1ccccc1Br)NC1CCCC1,58,50*,-6,5
CCn1c2ccccc2c2nc3cc(OC)c(OC)cc3nc21,x,49*,14,2
COc1ccc(C(=O)c2c3ccc(OC)cc3[n+]([O-])n2Cc2ccc(C(N)=O)cc2)cc1,50,61*,27,6
COc1cccc(S(=O)(=O)Nc2ccc3c(c2)OC[C@H](C)N(Cc2ccccc2F)C[C@H](C)[C@H](OC)CN(C)C3=O)c1,x,17,x,x
COc1ccc(-c2noc(-c3ccco3)n2)cc1OC,u,x,50*,3
C=CCOc1ccc(/C=N/Nc2ccccn2)cc1OC,u,64*,-1,7
CO[C@@H]1CN(C)C(=O)c2ccc(NC(=O)C3CC3)cc2OC[C@@H](C)N(Cc2ccccc2)C[C@H]1C,x,3,x,x
C[C@H]1CN([C@@H](C)CO)C(=O)Cc2cc(NS(C)(=O)=O)ccc2O[C@@H]1CN(C)C(=O)Nc1ccccc1,x,4,x,x
Nc1c(-c2ccc(Cl)cc2)cnn1-c1cc(C(F)(F)F)cc(C(F)(F)F)c1,1,0,0,1
Cc1ccnc(NC(=O)c2cccc(S(=O)(=O)N3CCOCC3)c2)c1,2,50*,22,3
O=C(NC1CCCC1)c1cc2cc(Br)ccc2o1,u,69*,u,4
Cc1ccc(C)c(CNC(=O)Nc2ccccc2)c1,86*,51*,3,5
O=C(CC(C(=O)O)c1c[nH]c2ccccc12)c1ccccc1 (centres undefined),1,27*,4,0
COc1ccc2nc(NC(=O)c3cc(C)oc3C)sc2c1,96*,32,x,2
C[C@H](CO)N1C[C@H](C)[C@H](CN(C)S(=O)(=O)c2ccc(Cl)cc2)OCCCC[C@H](C)Oc2ccc(NC(=O)Nc3ccc4c(c3)OCO4)cc2C1=O,x,1,x,x
O=C(/C=C\c1ccco1)NC(=S)Nc1ccccc1O,88*,x,16,4
CC1CCCC(NC(=O)c2cccs2)C1C (centres undefined),20,43*,3,3
CN1C[C@H]2[C@@H](c3ccccc31)[C@@H](CO)N2C(=O)C1CC1,x,-1,x,x
Cc1ccc(S(=O)(=O)Nc2ccc3c(c2)C(=O)N([C@H](C)CO)C[C@@H](C)[C@H](CN(C)C(=O)Nc2c(C)noc2C)O3)cc1,x,-5,x,x
Cc1cc(C(=O)Nc2ccc(OCc3ccccc3)cc2)c(C)o1,64,44*,28,2
O=C(CN1CCOCC1)NCC[C@@H]1CC[C@H](NC(=O)Nc2ccc(Cl)cc2)[C@H](CO)O1,x,-7,x,x
Brc1cccc(Nc2nc(-c3cccnc3)cs2)c1,16,49*,27,6
O=C(NCCc1ccccc1)c1c[nH]c2c(F)cccc2c1=O,x,38,4,3
Nc1ccc(C(=O)N/N=C/c2ccccc2)cc1,84*,x,22,2
SMILES,MITF act,esBAF inh,Wnt act,GAA850 FXN act
CC(=O)Nc1ccc2nc(-c3ccccn3)[nH]c2c1,44,33,36*,3
COc1ccc(N=c2oc3ccc(OC)cc3cc2-c2nc3ccccc3[nH]2)cc1,0,60*,x,0
C/C(=N\Nc1nncc2ccccc12)c1ccc(O)cc1,8,2,29,4
O=c1oc(/C=C/c2ccco2)nc2sc3c(c12)CCC3,82*,-11,-4,1
CCOc1ccc(C(=S)NC2CCCCC2)cc1,37,x,x,3
Cc1ccn2cc(CC(=O)O)nc2c1,-11,-4,0,1
O=C(COC(=O)c1ccc(O)cc1O)NC12CC3CC(CC(C3)C1)C2,50,u,18,2
